Data: PubChem BioAssay AID463173 (ICCB-Longwood Screening Facility, Harvard Medical School, 2010)
Screen size: about 52,000 compounds; about 1,700 (3.3%) were called active. For the sample, actives were picked, then their nearest neighbours and some compounds at random. A number with no mark means an inactive call. No stated cut-off is given here; in the data, active means survival mostly below about 52% (no sharp cut-off); inactive means mostly above about 56%.

What follows are molecules tested on Wild type (assay: growth inhibition of S. aureus wild type versus tarO mutant, primary screen, teichoic acid synthesis inhibitors, RN4220, OD600 (AID 463173)). Conditions: S. aureus RN4220 wild type/DeltatarO growth, OD600, 18 h, active compounds read low, screened at 18.75 µg/mL (by protocol).

| Compound | survival |
| --- | --- |
| O=C(NCCc1ccc(Cl)cc1)C1CCN(c2ncnc3c2nc2n3CCCCC2)CC1 | 80% |
| N#Cc1c(/N=C/c2ccc3c(c2)OCO3)oc(-c2ccccc2)c1-c1ccccc1 | 115% |
| Fc1ccc(NCc2nnc3n2CCCCC3)cc1Cl | 66% |
| COc1ccccc1Nc1c2c(nc3ccc(NC(=O)c4cccc(F)c4)cc13)CCCC2 | 35% |
| CCOC(=O)C(C)Sc1nc(-c2ccccc2Cl)cc(-c2ccccc2)c1C#N (configuration not stated) | 79% |
| CCN(CC)c1ccc(NC(=O)CN2C(=O)c3cccnc3Sc3ccccc32)c(C)c1 | -4% (active) |
| Cc1ccc(NC(=O)N(Cc2cn(C)c3ccccc23)C2CCCCC2)cc1C | -1% (active) |
| COCCCNC(=O)c1[nH]c2ccccc2c1Sc1ccc(C)cc1 | 81% |
| CCOC(=O)c1c(Nc2ccc(C)c(C)c2)nnc(-c2ccccc2)c1-c1ccccc1 | 0% (active) |
| Cc1nnc(SCCCN2C(=O)c3ccccc3C2=O)o1 | 105% |
| COc1ccc(NC(=O)Nc2nnc(N(CC(C)C)CC(C)C)s2)c(OC)c1 | 96% |
| Cc1cccc(NC(=O)c2oc3ccccc3c2NC(=O)c2cc(=O)c3cc(Cl)ccc3o2)c1 | 85% |
| Cc1ccc(Cn2cc(S(=O)(=O)c3ccccc3)c(=O)c3cc(F)c(N4CCOCC4)cc32)cc1 | 58% |
| COc1ccc(C2=Nc3ccccc3N(CC(=O)Nc3cccc(C(C)=O)c3)C(=O)C2)cc1 | 136% |
| Cc1ccc(C)c(C(=O)COC(=O)CCCC(=O)Nc2cc(C(F)(F)F)ccc2Cl)c1 | 45% |
| Cc1nn(-c2ccccc2)c2sc(C(=O)Nc3ccc(Cl)cc3Cl)cc12 | 72% |
| Cc1cccc(C)c1OCCn1c(CCNC(=O)C2CCCCC2)nc2ccccc21 | 65% |
| CCCS(=O)(=O)Nc1cccc(-c2cn3ccsc3n2)c1 | 159% |
| O=c1c2cc3c(cc2n(Cc2ccccc2)c(=O)n1Cc1nc(-c2ccccc2)no1)OCO3 | 112% |
| CC1=C(c2ccc(C)c(C)c2)S(=O)(=O)N=C1N1CCC(C(=O)NCCc2ccc(Cl)cc2)CC1 | 132% |
| C=Cc1ccc(Cn2c(C(=O)O)c(CNCCc3ccccc3)c3ccc(C)cc32)cc1 | 69% |
| O=C(CSc1ncc2c(n1)-c1ccccc1N(Cc1ccc(F)cc1)S2(=O)=O)NCCc1ccccc1 | 73% |
| O=C(Nc1cccc(C(F)(F)F)c1)N1CC2CCCN2c2ccccc21 (configuration not stated) | 55% |
| CCOc1ccccc1N1CC(c2nc3ccccc3n2CCCOc2ccccc2OC)CC1=O (configuration not stated) | 79% |
| COc1ccc(N2CCN(c3ccc(-c4nc(-c5cccc(C)c5)no4)cc3[N+](=O)[O-])CC2)cc1 | 89% |

| Compound | survival |
| --- | --- |
| CC(C)(C)C1CCc2c(sc(NC(=O)c3ccncc3)c2C(=O)Nc2ccccc2Cl)C1 (configuration not stated) | 84% |
| CCOc1ccc(S(=O)(=O)c2c(C(=O)c3ccc(C)c(C)c3)cnc3ccccc23)cc1 | 80% |
| CC(=O)c1cc(-c2ccccc2)n(CCC(=O)Nc2ccc(C)cc2C)c1C | 85% |
| O=C(O)CN1C(=O)/C(=N\N2C(=O)CSC2=S)c2ccccc21 | 90% |
| COc1ccc(NC(=O)c2cc3c(=O)n(Cc4ccco4)ccc3nc2C)c(OC)c1 | 88% |
| COc1ccccc1C(=O)N(Cc1nc(-c2cccc(C)c2)no1)C(C)C | 56% |
| Cc1ccc(SCc2nc(-c3ccc(C(=O)NCc4ccc(Cl)cc4)cc3)oc2C)cc1 | 64% |
| CC(C)c1ccc(Cn2c(COc3ccccc3)nc3ccccc32)cc1 | -1% (active) |
| CC(C)OCCCNC(=O)C(=O)Nc1ccc2nc3n(c(=O)c2c1)CCCCC3 | 99% |
| Cc1cc(S(=O)(=O)Nc2cc3c(cc2N2CCOCC2)n(C)c(=O)n3C)ccc1F | 82% |
| COc1ccc(CCNC(=O)c2ccc3c(c2)N(Cc2cccc(C)c2)C(=O)c2ccccc2S3(=O)=O)cc1OC | 101% |
| Cc1ccc(C)c(NC(=O)Cn2c(=O)n(Cc3ccco3)c(=O)c3oc4ccccc4c32)c1 | 87% |
| Cc1nc(-c2ccc(S(=O)(=O)NCc3ccc(F)cc3)cc2)co1 | 68% |
| CCCc1cc(=O)[nH]c2nnc(SC(C)CC)n12 (configuration not stated) | 80% |
| CCOc1ccc(-n2cc(-c3ccccc3)c3c(NCCc4ccccc4)ncnc32)cc1 | 74% |
| Cc1nc2cc(C(=O)NCCC3=CCCCC3)ccc2n1-c1ccc(Br)cc1 | 75% |
| CCOC(=O)CC(=O)CSc1nc2ccccc2c(=O)n1CCc1ccc(S(N)(=O)=O)cc1 | 71% |
| Cc1nn(CC(=O)NCc2cccc(F)c2)c(=O)c2c(C)n(-c3ccc(Cl)cc3)nc12 | 75% |
| Cc1ccc2sc(N(Cc3cccnc3)C(=O)CCS(=O)(=O)c3ccccc3)nc2c1C | 1% (active) |
| Cc1ccc(C(=O)Nc2ccccc2)cc1S(=O)(=O)Nc1ccc(Br)cc1 | 7% (active) |
| CCCOc1ccc(C(=O)Nc2ccc3nn(-c4ccc(OC)c(Cl)c4)nc3c2)cc1 | 145% |
| COc1cc2oc(=O)c(CC(=O)N3CCCCC3)c(C)c2cc1Cl | 84% |
| CCOc1ccc(CNC(=O)CCn2nc(C)c3c(C)n(-c4ccccc4)nc3c2=O)cc1 | 129% |
| Cn1cc(-c2cc3n(n2)CCC(=O)N3CCCC(=O)Nc2ccccc2Cl)c2ccccc21 | -6% (active) |
| CC1=C(C(=O)Nc2ccccc2)C(c2ccccc2Cl)n2ncc(C(=O)Nc3cccc(C)c3)c2N1 (configuration not stated) | 72% |

| Compound | survival |
| --- | --- |
| COc1ccc(N2CCN(C(=O)c3cc(-c4ccc(C)c(F)c4)on3)CC2)cc1 | 106% |
| CCc1ccc(-n2nc3ccc(NC(=O)COc4ccc(OC)cc4)cc3n2)cc1 | 95% |
| CC(C)c1nnc(NC(=O)c2nc(SCc3ccc(F)cc3)ncc2Cl)s1 | 58% |
| Cc1cccc(CC(=O)NC2CC(=O)N(c3ccccc3)C2)c1 (configuration not stated) | -6% (active) |
| CC(=O)N1CCc2c(sc3c2c(=O)n(-c2ccccc2)c(=O)n3CC(=O)Nc2cccc(C)c2)C1 | 91% |
| COc1ccc2c(c1)-c1nc(NC(=O)c3cccc(Br)c3)sc1CC2 | 54% |
| COc1ccc(NC(c2ccc(F)cc2)c2nnc(-c3ccccc3Cl)o2)cc1Cl (configuration not stated) | 88% |
| COc1ccc(N2CCN(CC(O)COc3ccc(C(C)C)c(C)c3)CC2)cc1 (configuration not stated) | 85% |
| COc1ccc(-c2nc(CSc3nnc(C)n4c3cc3oc(C)cc34)c(C)o2)cc1OC | 89% |
| Cc1ccc(CNC(=O)c2cc3c(=O)oc4ccc(C)cc4c3s2)cc1 | 88% |
| CCOc1ccc2nc(Cl)c(CN(Cc3ccco3)C(=O)N(C)C)cc2c1 | 109% |
| CCc1cccc(NC(=O)c2nc(-c3ccncc3)no2)c1 | 101% |
| COC(=O)CCN(C(=O)c1c(C)oc2ncnc(N3CCOCC3)c12)c1ccccc1 | 0% (active) |
| Cc1nccn1S(=O)(=O)c1c(C(C)C)cc(C(C)C)cc1C(C)C | 119% |
| CCOC(=O)c1cc(-c2ccc(C)cc2)nn1Cc1ccccc1 | 0% (active) |
| O=C(Nc1ccc(F)c(Cl)c1)C1CCN(S(=O)(=O)c2ccc3c(c2)CCCN3C(=O)C2CCC2)CC1 | 67% |
| Cc1ccc(Nc2ccc(N3CCN(C(=O)c4ccc([N+](=O)[O-])cc4Cl)CC3)nn2)cc1 | 129% |
| CCc1nc(C)cn1S(=O)(=O)c1ccc(Cl)c(Cl)c1OC | 77% |
| Cc1ccc(/C=C(\C#N)c2nc(-c3ccc(-c4ccccc4)cc3)cs2)cc1 | 83% |
| COc1ccc(-c2nc(CSCC(=O)NCc3ccccc3Cl)c(C)o2)cc1OC | 70% |
| CCOc1ccc(-n2c(=O)c3c(C)c(C)sc3n(Cc3ccc(C(C)(C)C)cc3)c2=O)cc1 | 19% (active) |
| Cc1ccc(NC(=O)CN2C(=O)COc3ccc(S(=O)(=O)N4CCCCC4)cc32)cc1N(C)C | 106% |
| Cc1ccc(-c2nn3c(-c4ccc(C)cc4)nnc3c3ccccc23)cc1 | 20% (active) |
| CCOc1ccc(C2Nc3c(C)cccc3-c3cc(C)nn32)cc1 (configuration not stated) | -14% (active) |
| Cc1ccc(NC(=O)c2ccc(-c3cccc(Cl)c3C)o2)cc1 | 1% (active) |

| Compound | survival |
| --- | --- |
| COc1ccc2c(c1)c1c(c(=O)n(-c3cccc(C)c3)c(=O)n1CC(=O)NCCC1=CCCCC1)n2C | 74% |
| Nc1ccc(N2CCN(c3ncc(C(F)(F)F)cc3Cl)CC2)c(C(F)(F)F)c1 | -14% (active) |
| Cc1ccc(-c2nn(CC(=O)NC3CCCC3)c3c2cnc2ccc(F)cc23)cc1C | 74% |
| CC(=O)c1ccc(C(=O)N(Cc2cccnc2)c2nc3c(Cl)cccc3s2)cc1 | 119% |
| COCCn1c(C)cc(O)c(C(c2ccccc2)N2CCN(CCO)CC2)c1=O (configuration not stated) | 0% (active) |
| O=C(Cn1cnc2nc3c(cc2c1=O)CCCC3)N1CCN(c2ccccc2)CC1 | 69% |
| O=C1CCSc2ccc(S(=O)(=O)Nc3ccc(Cl)c(C(F)(F)F)c3)cc2N1 | 81% |
| CC(Oc1ccccc1F)C(=O)N1CCC(c2nc3ccccc3o2)CC1 (configuration not stated) | -18% (active) |
| CCOc1ccc(-n2c(-c3ccc(OC)cc3)cc3c2CC(C)(C)CC3=O)cc1 | 41% |
| O=C(Nc1ccc(NC(=O)c2cc3ccccc3o2)cc1)c1ccccc1 | 80% |
| CCc1ccc(OCC(=O)Nc2ccc(Cl)c(-c3nc4cc(C)cc(C)c4o3)c2)cc1 | 51% |
| CCOc1ccc(C(=O)c2cnc3ccc(Cl)cc3c2S(=O)(=O)c2ccc(C)cc2)cc1 | 86% |
| CCOC(=O)c1cnc2ccc(C)cc2c1Nc1ccc(N(CC)CC)cc1 | -2% (active) |
| CCn1nc(C)c2c(-c3ccccc3)cc(=O)n(C(C)C(=O)Nc3ccc(OC)c(OC)c3)c21 (configuration not stated) | 59% |
| NCC1OCCc2ccccc21 (configuration not stated) | 114% |
| CCOC(=O)N1CCC(NC(=O)c2c(C)nn(-c3cccc(C)c3)c2-n2cccc2)CC1 | 85% |
| Cc1ccc(S(=O)(=O)c2nc(-c3cccc(C)c3)oc2N2CCN(c3ccccc3)CC2)cc1 | 117% |
| CC(C)(C)c1ccc(-c2nc(NC(=O)CSc3ncnc4sc5c(c34)CCCC5)ns2)cc1 | 73% |
| COc1ccc(C(=O)c2cn(CC(=O)Nc3cc(C)ccc3C)c3nc(C)ccc3c2=O)cc1 | 146% |
| Cn1c(=O)c(=O)n(C)c2cc(N3CCCC3)c(NC(=O)c3ccccc3Cl)cc21 | 86% |
| COC(=O)c1cc(S(=O)(=O)N2CCN(c3ccc(OC)cc3)CC2)c[nH]1 | 85% |
| CN(C(=O)Cn1cc(S(=O)(=O)Cc2ccccc2Cl)c2ccccc21)c1ccccc1 | 146% |
